Where “and” joins values, the source holds several entries; their conditions need not be identical. Equal values may be shown once. Results filed as inconclusive are left out. Where a structure was tested more than once in an assay, its records may differ in their call. Calls of active or inactive are those of the source. Calls come from the whole dose curve; as a rule, active = well fitted cell-killing curve with a large enough effect in the repeat runs; inconclusive = weak or mixed curves, or effect the other way; inactive = flat fitted curve, though single readings scatter.

This note sets out measurements from PubChem BioAssay (Tox21).
% is set by controls: 0 for no effect and ±100 for the full control effect; potency is the fitted concentration of half-maximal effect.

This test is described as follows: Nuclear factor erythroid 2-related factor 2/antioxidant responsive element (Nrf2/ARE) small molecule agonists: qHTS cell viability counter screen in human keratinocytes (AID 1919968). Note: nearly all actives have a fitted effect of over 55% in size. The settings on record: KeratinoSens HaCaT ARE cells viability, CellTiter-Fluor, 24 h; series mostly up to 92.4 µM; activity change, negative = cytotoxicity: at the top concentration. The source says: U.S. Tox21 Program National Center for Advancing Translational Sciences [NCATS] Division of Preclinical Innovation [DPI] U.S. Environmental Protection Agency [EPA] National Institutes of Environmental Health Sciences [NIEHS] National Toxicology Program [NTP] U.S. Food and Drug Administration [FDA] Tox21 Assay Overview: Oxidative stress has been implicated in the pathogenesis of a variety of diseases ranging from cancer to neurodegeneration. The antioxidant response element (ARE) signaling pathway plays an important role in the amelioration of oxidative stress. The KeratinoSens (Givaudan, Switzerland) is an in vitro test method which quantifies luciferase induction as a measure of activation of Keap1-Nrf2-antioxidationt/electrophile response element (ARE) dependant pathway in HaCaT human keratinocytes stably transfected with a selectable plasmid. The KeratinoSens assay is a cell-based assay with a reporter cell line to detect potential skin sensitizers by their ability to induce the Nrf2/ARE-response. The activation of the report gene under culture conditions can be detected by ONE-Glo Luciferase Assay System (Promega, Madison, WI). This cell line has been used to screen the Tox21 10K compound library to identify agonists that induce oxidative stress. The cytotoxicity of the Tox21 compound library against the KS-ARE cell line was tested in parallel by measuring the cell viability using CellTiter- Fluor assay system (Promega, Madison, WI) in the same wells.
Tox21 Assay Protocol Summary: HaCaT derived cell line KeratinoSens were dispensed at 1,500 cells/5uL/well in 1536-well white wall/solid bottom plates using a Multidrop Combi (ThermoFisher Scientific, Waltham, MA) dispenser. After the assay plates were incubated at 37 C/5% CO2 for 5 h, 23 nL of compounds dissolved in DMSO, positive controls or DMSO only was transferred to the assay plate by a pintool workstation (Kalypsys, San Diego, CA). The plates were incubated at 37 C/5% CO2 for 23 h, followed by addition of 1uL/well of CellTiter-Fluor reagent into the assay plates using a Flying Reagent Dispenser (Aurora Discovery, San Diego, CA) for cell viability readout that measures cytotoxicity. After 1 h incubation at 37 C/5% CO2 the fluorescence intensity was measured using a ViewLux (PerkinElmer, Shelton, CT) plate reader.
A general note: Quantitative high-throughput screening tests each substance at several concentrations.
Regarding `NC(=O)NS(=O)(=O)c1ccc(Cl)cc1`, the “activity change, negative = cytotoxicity” value was 2.34% [at 42.5 µM] (inactive).
Still for that read-out and setting: the value for `O=C1OC(CN2CCOCC2)CN1/N=C/c1ccc([N+](=O)[O-])o1` (stereo not given) was 14.7% [at 42.5 µM] (inactive); that for `CC[C@]1(O)C[C@@H]2CN(CCc3c([nH]c4ccccc34)[C@@](C(=O)OC)(c3cc4c(cc3OC)N(C)[C@H]3[C@@](O)(C(=O)OC)[C@H](OC(C)=O)[C@]5(CC)C=CCN6CC[C@]43[C@@H]65)C2)C1` was -22.8% [at 42.5 µM] (inactive).
On to `Cc1nc(-c2ccc3c(c2)CCN(CCC2CCC(NC(=O)/C=C/c4ccc(F)cc4)CC2)CC3)no1` (stereo not given), for which the “activity change, negative = cytotoxicity” value was 1.23% [at 42.5 µM] (inactive).
The same measure, in the same setting: the value for `CCCCCCCC/C=C\CCCCCCCC(=O)OCCCC` was 4.3% [at 19 µM] (inactive).
In the case of `CC(=O)OCC(=O)[C@@]1(O)CC[C@H]2[C@@H]3CCC4=CC(=O)C=C[C@]4(C)[C@H]3[C@@H](O)C[C@@]21C`, the “activity change, negative = cytotoxicity” value was 0.773% [at 42.5 µM] (inactive).
For `O=C(c1ccccc1)c1ccccc1O`, the Potency entry was “inactive”.
In the case of `CCC(C)S` (stereo not given), the activity change, negative = cytotoxicity is -0.322% [at 3.27 µM] (inactive).
On the same count and under the same terms, the result for `Nc1nccs1` reads -5.34% (inactive); that for `[O]=[Zr]`, 3.27% (inactive); that for `NC(=O)Nc1ccccc1`, 0.825% (inactive).
For `COc1ccc2cccc(CCNC(C)=O)c2c1`, the “activity change, negative = cytotoxicity” value is -2.08% [at 42.5 µM] (inactive).
On the same count and under the same terms, the result for `COc1cc(/C=C/C(N)=O)cc(OC)c1OC` reads 3.86% [at 42.5 µM] (inactive).
Still for that read-out and setting: the value for `C1CCCC1` was -0.501% (inactive); that for `FC(F)(F)C(Cl)(Cl)Cl` was 4.28% (inactive).
As to `O=c1cc(-c2ccccc2)oc2ccccc12`, the Potency result was “inactive and 13.6 µM (active)”.
On to `NC(=O)N[C@@H](CCC(=O)O)C(=O)O`, for which the “activity change, negative = cytotoxicity” value was 0.52% [at 42.5 µM] (inactive).
Still for that read-out and setting: the value for `COc1cc(C(=O)NCc2ccc(OCCN(C)C)cc2)cc(OC)c1OC` was 4.11% [at 42.5 µM] (inactive).
The same measure, in the same setting: the value for `CC(C)(C)NC(N)=O` was -1.67% (inactive); that for `CCCCCC1CCCC(=O)O1` (stereo not given) was -4.66% (inactive).
On the same count and under the same terms, the value for `CN(C)CCCNCCC#N` was 2.35% (inactive); that for `CC(C)C(=O)C(C)C` was 1.84% (inactive).
Consider `CCC(=O)OC(C)c1ccccc1` (stereo not given), for which the “activity change, negative = cytotoxicity” value was 1.2% (inactive).
The same measure, in the same setting: the value for `C=C(CC)C(=O)c1ccc(OCC(=O)O)c(Cl)c1Cl` was 0.886% [at 42.5 µM] (inactive); that for `C=CC(=O)NC(C)C` was 0.812% (inactive); that for `C1CCCNCCC1` was 0.341% (inactive).
As for `C/C=C(\C)C(=O)OC/C=C(\C)CCC=C(C)C`, the “activity change, negative = cytotoxicity” value was 2.07% (inactive).
With `C[C@]12CC[C@@H]3c4ccc(O)cc4CC[C@H]3[C@@H]1CCC2=O`, the Potency result was “inactive”.
`C=CCOC(=O)CCCCCC`: the “activity change, negative = cytotoxicity” value was 1.46% (inactive).
For the molecule `CN1[C@@H]2CC[C@H]1CC(NC(=O)n1c(=O)[nH]c3ccccc31)C2` (stereo not given in full), the “activity change, negative = cytotoxicity” value was -5.33% [at 42.5 µM] (inactive).
`CC(=O)[C@@]1(O)CC[C@H]2[C@@H]3CCC4=CC(=O)CC[C@]4(C)[C@H]3CC[C@@]21C`: the Potency result was “inactive”.
With `COc1ccc(CCN2CCC(Nc3nc4ccccc4n3Cc3ccc(F)cc3)CC2)cc1`, the Potency is 11.1 µM (active) and 23.7 µM (active).
`O=C(CCS)OCC(COC(=O)CCS)(COC(=O)CCS)COC(=O)CCS`: the “activity change, negative = cytotoxicity” value was -0.125% (inactive).
Same read-out and setting: the result for `C/C=C(\C)C(=O)OCc1ccccc1` reads 0.891% (inactive); that for `O=CC1CC=CCC1` (stereo not given), 1.99% (inactive).
Consider `CCCN1CCCC[C@H]1C(=O)Nc1c(C)cccc1C`, for which the “activity change, negative = cytotoxicity” value is -0.52% [at 42.5 µM] (inactive).
`CN(C)c1ccc(C(=C2C=CC(=[N+](C)C)C=C2)c2ccc(N(C)C)cc2)cc1`: the Potency is 7.66 µM (active) and 13.7 µM (active).
For `CCOc1ccccc1C(N)=O`, the “activity change, negative = cytotoxicity” value is 0.872% (inactive).
The same measure, in the same setting: the result for `Cc1ccc(C(C)(C)O)cc1` reads -5.72% (inactive).
Regarding `Clc1cc(Cl)c(Cl)c(Cl)c1Cl`, the “activity change, negative = cytotoxicity” value was 3.75% (inactive).
